Among all 1,500 compounds or so, about 460 (31%) were called active. Another 1% or so got no clear call; they are omitted.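 The calls were made as follows: active = curve reaches 40% activation over neutral controls at an AC40 no higher than the top valid tested concentration; inconclusive = no clear call, values can overlap the other calls; inactive = signal moving opposite to the expected increase, and the rest.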 A selection follows. Measured potencies and affinities stand elsewhere.

The test can be described thus: activators of glucose-dependent insulin secretion, dose response, cell-based, INS-1E, Gaussia luciferase, luminescence, cherry-pick, set 2 (AID 977607).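 Also: 0% = median of the plate neutral control wells.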 Conditions: INS-1E GLuc insulin secretion reporter, 2-3 h, stronger effect = higher value; at 35 µM, 100% = signal doubled over neutral wells unless noted.
For the compound `COc1ccc(CC(=O)c2ccc(OC)c(OC)c2)cc1`, the max activation was 18.3% [at 0.0016 µM, 100% = signal doubled over neutral wells] (inactive).
Regarding `COc1cc2ccc(C(C)=O)cc2cc1OC`, the max activation was 29.7% [at 0.0016 µM, 100% = signal doubled over neutral wells] (inactive).
Under `COc1ccc(C(C)=O)cc1CSCc1cc(C(C)=O)ccc1OC` stands 10.8% (inactive); under `CC(C)c1ccc2oc(=O)cc(CN3CCCCC3)c2c1`, -12.8% (inactive); under `Cc1cc2oc(=O)cc(CN3CCOCC3)c2c(C)c1Cl`, -12.4% [at 0.0016 µM, 100% = signal doubled over neutral wells] (inactive).
`COc1ccc(-c2cc(C(F)(F)F)n3nc(C(=O)O)cc3n2)cc1OC`: the max activation was 13.4% (inactive).
Under `Cc1ccccc1Cc1c(C)nc2c(C(=O)NCc3ccco3)cnn2c1C` stands -44.9% (inactive); under `C[C@H]1[C@@H](c2ccccc2)Oc2c(Cl)cccc2S(=O)(=O)N1C`, -29.7% [at 11 µM, 100% = signal doubled over neutral wells] (inactive); under `CCN1CCN(c2nnc(-c3ccccc3)c3ccccc23)CC1`, 13.4% [at 0.135 µM, 100% = signal doubled over neutral wells] (inactive).
Under `COC(=O)Cn1cc(C#N)c2ccccc21` stands 43% [at 0.42 µM, 100% = signal doubled over neutral wells] (inactive).
Turning to `CN(C)C(=O)c1ccc(-c2ccc([C@@H]3[C@@H](CO)N4C(=O)CN(C(=O)C5CC5)C[C@@H]34)cc2)cc1`, the max activation is 31.8% [at 0.046 µM, 100% = signal doubled over neutral wells] (inactive).
As for `C/C=C1\COC(C(=O)NCc2ccccc2)(C(F)(F)F)C=C1C=C(C)C` (configuration not stated), the max activation was -29.1% (inactive).
`CN(c1ccc(F)cc1)S(=O)(=O)c1ccc(Cl)c(C(=O)NCC2CCCO2)c1` (configuration not stated): the max activation is -19.1% (inactive).
As to `CN(C(=O)[C@H]1O[C@@H](n2cnc(C(N)=O)n2)[C@H](O)[C@@H]1O)c1ccccc1`, the max activation was -24.3% [at 1.2 µM, 100% = signal doubled over neutral wells] (inactive).
With `CN1CCSc2ccc(C(=O)Nc3cccc(F)c3)cc21`, the max activation is -34.2% (inactive).
Consider `Cc1nc2c(c(N3CCOCC3)n1)OCC(=O)N2`, for which the max activation was 52.8% (inactive).
`COc1cc(C2N(C)CCC3(OCCO3)C2(C)C)cc(OC)c1OC` (configuration not stated): the max activation is -12.6% [at 0.0016 µM, 100% = signal doubled over neutral wells] (inactive).
As to `CCSc1nnc2ccc(-c3cccs3)nn12`, the max activation was 23.8% (inactive).
The value for `COc1ccc(-c2nnc3sc(-c4ccco4)nn23)cc1OC` was -14.1% [at 0.046 µM, 100% = signal doubled over neutral wells] (inactive); that for `CC/C(O)=C1\C(=O)CC(c2ccccc2)CC1=NC(C)C` (configuration not stated) was -12.6% [at 1.2 µM, 100% = signal doubled over neutral wells] (inactive).
In the case of `CCN(CC)CCn1c(=N)n(CC(O)COc2ccccc2)c2ccccc21` (configuration not stated), the max activation was -13.8% [at 3.8 µM, 100% = signal doubled over neutral wells] (inactive).
With `Cc1ccc(C(CC(=O)O)NC(=O)c2ccc(S(=O)(=O)N3CC(C)OC(C)C3)cc2)cc1` (configuration not stated), the max activation is -15.8% [at 0.42 µM, 100% = signal doubled over neutral wells] (inactive).
With `CCOC1=C2[C@H](c3ccc(C)cc3)N(S(=O)(=O)c3ccc(C)cc3)C[C@H]2n2c(=O)n(-c3ccccc3)c(=O)n2C1`, the max activation was -23.2% [at 0.005 µM, 100% = signal doubled over neutral wells] (inactive).
For the compound `CNc1nc(N)c(C(=O)C(C)(C)C)s1`, the max activation is 27.9% [at 11 µM, 100% = signal doubled over neutral wells] (inactive).
Take `CC1(C)Cc2c(c(-c3ccco3)nc3n[nH]c(N)c23)CO1`: the max activation is 25% [at 0.135 µM, 100% = signal doubled over neutral wells] (inactive).
Turning to `CN=C1c2ccccc2CN1c1cccc(C(=O)OC)c1`, the max activation was 14.7% (inactive).
On to `O=S(=O)(c1ccc(NCCCO)nc1)N1CCOCC1`, for which the max activation was -14.1% [at 0.015 µM, 100% = signal doubled over neutral wells] (inactive).
As to `COC(=O)c1c(C)oc(C)c1S(=O)(=O)Nc1ccc(C(C)C)cc1`, the max activation was -24.4% (inactive).
Turning to `Cc1ccc(-c2cnc3cccnn23)cc1F`, the max activation was 39% [at 0.015 µM, 100% = signal doubled over neutral wells] (inactive).
With `COC(=O)c1ccc(Oc2ccc(C(F)(F)F)cn2)cc1`, the max activation is -19.1% [at 0.135 µM, 100% = signal doubled over neutral wells] (inactive).
Take `Cc1nc2c(-c3ccc(F)cc3)cnn2c2c1CCC2`: the max activation is -15.5% [at 0.0016 µM, 100% = signal doubled over neutral wells] (inactive).
As for `COC(=O)C[C@@H]1C=C[C@H](NC(=O)Cc2ccccn2)[C@@H](CO)O1`, the max activation is -17.5% [at 0.015 µM, 100% = signal doubled over neutral wells] (inactive).
With `COCCNC(=O)CCCn1c(=O)c2ccccc2n(Cc2ccccc2C#N)c1=O`, the max activation is -20.3% [at 0.015 µM, 100% = signal doubled over neutral wells] (inactive).
For the compound `CCc1c(C(=O)Nc2ccc(C)c(C)c2)[nH]c(C)c1C(C)=O`, the max activation was -21.4% [at 11 µM, 100% = signal doubled over neutral wells] (inactive).
Regarding `CCN(c1ccccc1)S(=O)(=O)c1ccc(OC)c(OC)c1`, the max activation is 12.1% (inactive).
As to `COc1ccc(S(=O)(=O)N2CCC(C(=O)NCc3ccccn3)CC2)cc1OC`, the max activation is 32.9% [at 3.8 µM, 100% = signal doubled over neutral wells] (inactive).
For the compound `COc1ccc(N2CCN(S(=O)(=O)c3ccc(-c4cc(C)no4)s3)CC2)cc1`, the max activation is -17.8% [at 0.135 µM, 100% = signal doubled over neutral wells] (inactive).
For `COc1ccc(CN(C)C(=O)c2cc(-c3ccc(OC)c(OC)c3)nc3ccccc23)c(OC)c1`, the max activation is -23.5% (inactive).
For the compound `COc1ccc(-c2cc(C(=O)N(C)Cc3ccc(OC)c(OC)c3OC)c3ccccc3n2)cc1OC`, the max activation is 13.2% [at 11 µM, 100% = signal doubled over neutral wells] (inactive).
Turning to `c1cn2cc(-c3ccc(CN4CCOCC4)cc3)ccc2n1`, the max activation is -25.5% [at 3.8 µM, 100% = signal doubled over neutral wells] (inactive).
In the case of `O=c1[nH]c2cc(Cl)ccc2n(CCNc2ncc(C(F)(F)F)cc2Cl)c1=O`, the max activation was -28.9% [at 3.8 µM, 100% = signal doubled over neutral wells] (inactive).
With `COc1ccc(-c2cc3nc4ccccc4n3c(N)c2C#N)cc1`, the max activation is -29% [at 0.135 µM, 100% = signal doubled over neutral wells] (inactive).
For `O=C(O)c1ccc(-c2nc(-c3ccccc3)c(-c3cccs3)[nH]2)cc1`, the max activation is 6.45% [at 1.2 µM, 100% = signal doubled over neutral wells] (inactive).
Consider `COc1ccc(-c2ocnc2C(=O)Nc2ccc(N3CCOCC3)cc2N2CCOCC2)cc1OC`, for which the max activation is -29.2% (inactive).
On to `COc1ccc(C2CC(c3ccc(OC)c(OC)c3)=NN2C(=O)c2ccccc2)cc1` (configuration not stated), for which the max activation is -8.01% [at 0.0016 µM, 100% = signal doubled over neutral wells] (inactive).
For `O=c1c2ccccc2c(-c2ccccc2)nn1-c1ccccn1`, the max activation was -14.4% (inactive).
As to `COc1ccccc1Cn1c(=O)oc2ccccc21`, the max activation was -27.7% [at 0.005 µM, 100% = signal doubled over neutral wells] (inactive).
Consider `COc1cc2c3nnc(-c4ccccc4)c-3cn(Cc3ccccc3F)c2cc1OC`, for which the max activation was -22.1% [at 0.135 µM, 100% = signal doubled over neutral wells] (inactive).
Take `COc1ccc(CNC(=O)C2Cc3c(-c4cccc(F)c4)ccnc3O2)cc1OC` (configuration not stated): the max activation is -18.6% [at 0.015 µM, 100% = signal doubled over neutral wells] (inactive).
For the compound `FC(F)(F)c1ccc(Cl)c(-n2c(Cc3cccs3)n[nH]c2=S)c1`, the max activation was -14.3% [at 0.005 µM, 100% = signal doubled over neutral wells] (inactive).
With `COc1ccc(/C=C2/SC(=O)N(NS(=O)(=O)c3ccccc3)C2=S)cc1OC`, the max activation is -21.6% [at 0.015 µM, 100% = signal doubled over neutral wells] (inactive).
As for `CC1(C)CCCC(C)(C)N1CC(O)COCCOc1ccc(Br)cc1` (configuration not stated), the max activation is -12.4% (inactive).
As to `CCS(=O)(=O)c1nc(S(=O)(=O)c2ccc(C)cc2)c(N2CCC(O)CC2)s1`, the max activation was -18.3% [at 0.42 µM, 100% = signal doubled over neutral wells] (inactive).
Under `Cc1ccc2c(=O)cc(C(=O)NC3CCS(=O)(=O)C3)oc2c1C` (configuration not stated) stands -12.4% [at 0.046 µM, 100% = signal doubled over neutral wells] (inactive); under `Cc1ccnc(NS(=O)(=O)c2ccc(NC(=O)CCc3ccccc3)cc2)n1`, 33.7% [at 1.2 µM, 100% = signal doubled over neutral wells] (inactive); under `CCC(=O)Nc1ccc(C(=O)N/N=C/c2cccnc2)cc1`, -26.1% [at 3.8 µM, 100% = signal doubled over neutral wells] (inactive).
`COc1ccc2oc(C(=O)Nc3nnc(C)s3)c(C)c2c1`: the max activation was -20% [at 0.015 µM, 100% = signal doubled over neutral wells] (inactive).

For the origin of these results see PubChem BioAssay AID977607 (Broad Institute, 2014).
